HSF1 inh: HSF1 inhibitors in luciferase reporter cells, primary screen, cell-based, NIH3T3, luminescence | NIH3T3-HGL HSE-luciferase, MG132-induced, luminescence 8 h; hits give low values | activity change, negative = inhibition, % at 7.5 µM (by protocol) | 0.77% of 300,000 active | AID 2098, 2009;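 active = more than half of replicate wells show activity change below -50%, luminescence cut by over half; inconclusive = some wells, but at most half, below -50%; inactive = no replicate well below -50%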;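 also: luciferase reports HSF-1 transcriptional activity via heat shock element; 0% = median of DMSO wells and -100% = zero luminescence signal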
esBAF inh: Bmi1 luciferase reporter increase in mESCs, primary screen, esBAF inhibitor project, mouse ES cells, Bmi1 luciferase knock-in, single point | 24 h; 100% = twice the neutral-well signal | reporter increase, % at 12.5 µM | 2% of 350,000 active | AID 602393, 2012; in the data active = activation above about 40%; inconclusive = no clear call, values can overlap the other calls;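 also: 0% = median of the plate's neutral control wells and 100% = double that signal; a rise in the Bmi1 reporter signal indicates esBAF inhibition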
HSF-1 act: HSF-1 activators, primary screen, NIH3T3-HGL cells, MG132 stress, luminescence, single point | NIH3T3-HGL HSF-1 luciferase reporter, 8 h; 100% = twice DMSO control signal | activation, % at 9 µM | AID 504408, 2011 | 1.7% of 300,000 active;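 active = mean replicate activation of at least 50% with a set share of replicates each reaching 50%; inconclusive = only one of those two conditions met; inactive = mean below 50% and too few replicates reaching it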;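 also: 0% = median of the neutral control wells and 100% = twice that signal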
Wnt act: Wnt/beta-catenin pathway activators, primary screen, cell-based, plate reader, single point. Wnt/beta-catenin reporter cell assay, activator. activation, % at 9.35 µM. 1.2% of 300,000 active; in the data active = activation above about 30%, passing the limit was not always enough; inconclusive = no clear call, values can overlap the other calls;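 also: 0% = neutral control wells and 100% = positive control wells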
MITF TRPM1 HTS: activators of MITF-driven TRPM1 promoter reporter, primary screen, cell-based, SK-MEL-5, luciferase, single point; SK-MEL-5 TRPM1-promoter luciferase, 24 h; % of positive control, neutral wells = 0; 0.75% of 300,000 active; AID 588334, 2011; activation, % at 12.5 µM;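 active = mean activation of at least 80% with every replicate also reaching 80%; inconclusive = mean reaches 80% but some replicate falls short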;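 also: 0% = neutral control wells and 100% = parthenolide positive control wells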
SMARCA2 act: SMARCA2 (BRM) function activators, primary screen, cell-based, luminescence, high throughput | MG213 cells, MMTV-luciferase reporter, dexamethasone, overnight | 1% of 370,000 active | activation, % at 9.1 µM; in the data active = activation above about 7.8%;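 also: 0% = vehicle wells and 100% = reference activator wells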
* marks the source's active call; other numbers are inactive results; ? = inconclusive; . = no result shown; ! = not active in a repeat. Only some compounds are listed: those with a hit (about 4.3% of all), similar ones and a draw of the others.

SMILES	HSF1 inh	esBAF inh	HSF-1 act	Wnt act	MITF TRPM1 HTS	SMARCA2 act
Cc1ccc(CNC(=O)COC(=O)C2CCN(S(=O)(=O)c3cccs3)CC2)cc1	5.0	2.3	-7.7	95.8*	-2.5	-4.7
Cc1ccc(S(=O)(=O)N[C@H]2CC[C@@H](CCNC(=O)c3ccc4c(c3)OCO4)O[C@@H]2CO)cc1	.	-1.9	.	.	.	.
CCOC(=O)c1c(NC(=O)COc2ccccc2C#N)sc2c1CC(C)(C)NC2(C)C	-52.5*	-7.0	-49.9	-0.7	-51.8	0.6
O=C(Nc1cccc2nsnc12)c1cccs1	9.0	46.8*!	24.2	8.8	61.7	3.6
CC(Oc1ccc(Cl)cc1)C(=O)/C=C/N(C)C (stereo not given)	10.5	12.2	54.0*	.	.	2.1
Cc1cc(C=C2C(=O)c3ccccc3C2=O)c(C)n1C	6.3	-8.0	-3.4	62.9*	7.8	1.1
CCc1ccc(NC(=O)CSCc2nc(N)nc(Nc3ccccc3CC)n2)cc1	6.6	-1.2	7.6	-5.9	-9.3	4.2
Cc1ccc(S(=O)(=O)N(C)C[C@@H]2Oc3ccc(NC(=O)CCC(F)(F)F)cc3C(=O)N([C@@H](C)CO)C[C@H]2C)cc1	.	-2.6	.	.	.	.
O=C1c2ccccc2-c2nc3ccccc3cc21	12.0	10.9	25.4	58.8*	57.1	4.4
CO[C@H](CN(C)C(=O)c1ccc2c(c1)OCO2)[C@H](C)CN([C@H](C)CO)S(=O)(=O)c1ccccc1	.	0.2	.	.	.	.
Cc1nonc1C1CCCN1Cc1cn[nH]c1-c1ccc(-c2ccccc2)cc1 (stereo not given)	48.5	9.4	61.9*	6.0	22.8	-3.7
CC(=O)NCc1ccc(-c2csc(-c3cccs3)n2)cc1	21.5	53.1*	34.7	19.8	54.9	5.5
Cc1noc(C)c1S(=O)(=O)Nc1ccc2c(c1)CC(=O)N([C@@H](C)CO)C[C@@H](C)[C@@H](CN(C)C(=O)NC1CCCCC1)O2	.	-1.6	.	.	.	.
C=CCOC(=O)c1ccc(N2CCN(c3ccccc3)CC2)nc1	11.9	26.1	18.8	5.5	44.8	-1.4
O=C(c1sc2cc([N+](=O)[O-])ccc2c1Cl)N1CCCCC1	18.9	33.2	30.3	-1.1	9.2	-2.5
Cc1cc(NC(=O)/C=C/c2ccccc2Cl)no1	9.7	.	14.1	.	26.3	4.7
Cc1sc2ncn(/N=C/c3ccco3)c(=O)c2c1C	9.2	48.9*	2.3	22.4	13.3	-1.4
O=C(NCCc1ccc(F)cc1)c1cccs1	42.0	64.7*	49.0	10.5	29.4	5.9
CCOC(=O)c1oc2ccccc2c1N	3.3	.	0.4	4.3	42.9	1.9
O=C(NCCc1cccs1)c1cccs1	12.8	61.0*	5.9	10.6	?	3.0
Cc1cccnc1NC(=O)COc1ccc2c(c1)CCC2	11.5	57.4*	15.9	16.8	100.3*	1.8
Cc1ccc(NC(=O)C(=O)c2c[nH]c3ccccc23)cc1	54.7	19.9	84.5*	63.9*	.	3.3
Cc1ccc(S(=O)(=O)Nc2nc3ccccc3s2)cc1	1.5	5.5	1.9	2.3	.	0.9
O=S(=O)(Cc1cc(-c2ccccc2)no1)c1ccccc1	12.3	.	12.7	2.8	74.6	2.8
Cc1ccc(C(=O)Nc2ccc3nccnc3c2)cc1	-6.9	.	9.3	.	11.4	-0.1
SMILES	HSF1 inh	esBAF inh	HSF-1 act	Wnt act	MITF TRPM1 HTS	SMARCA2 act
Cc1ccc(N2C(=O)N(CC(=O)NC(c3ccccc3)c3ccccc3)C(=O)C2C)cc1 (stereo not given)	-5.3	.	12.3	.	0.5	1.2
Brc1ccccc1-c1nnc(CSc2nncn2-c2ccccc2)o1	5.6	28.4	8.1	35.4*	1.5	-5.0
O=C(Nc1ccc2c(c1)OCO2)C1CCCN(c2nc3ccccc3s2)C1 (stereo not given)	32.3	12.7	76.9*	5.6	-0.1	.
S=C(c1ccc(-c2ccc(Cl)cc2Cl)o1)N1CCCCC1	30.2	53.3*	36.3	26.7	59.8	-3.0
c1ccc(-c2cc3nccc(-c4ccccn4)n3n2)cc1	0.0	.	2.8	19.0	126.7*	3.8
C[C@@H]1CN([C@@H](C)CO)S(=O)(=O)c2ccc(C#CCC3CCCC3)cc2O[C@H]1CN(C)C	.	0.9	.	.	.	.
O=C(NC(=S)Nc1ccc(Br)cc1)C1CCCCC1	10.8	27.1	28.3	9.1	12.3	3.1
O=C(c1ccc2c3n(nc2c1)-c1ccc(Cl)cc1CO3)N1CCCCC1	12.1	47.4*	6.3	?	102.6*	7.4
C[C@@H]1CN([C@@H](C)CO)C(=O)c2cccc(NS(=O)(=O)c3ccccc3)c2O[C@@H]1CN(C)S(C)(=O)=O	.	0.2	.	.	.	.
COc1ccccc1-c1cnc2c(c1)C(=O)N([C@@H](C)CO)C[C@@H](C)[C@@H](CN(C)C(=O)c1ccncc1)O2	.	-1.2	.	.	.	.
CN(C(=O)CSc1ncnc2sccc12)C1CCCCC1	.	74.8*	.	46.9*	72.2	5.8
O=C(N[C@@H]1CC[C@@H](CCn2cc(-c3ccccc3)nn2)O[C@H]1CO)c1ccccc1F	.	2.6	.	.	.	.
O=c1[nH]c(=O)n([C@H]2C[C@H](O)[C@@H](CO)O2)cc1Br	.	12.6	.	46.5*	-21.4	2.8
CCCNC(=O)C[C@H]1CC[C@H]2[C@H](COc3ccc(NC(=O)c4cscn4)cc3C(=O)N2C)O1	.	-2.4	.	.	.	.
C=CCNC(=O)C1CC(=O)N(c2ccc(OCC(=O)Nc3ccccc3)cc2)C1 (stereo not given)	20.8	53.0*	53.0*	?	?	6.3
CCCNC(=O)Nc1ccc2c(c1)C(=O)N(C)C[C@@H](OC)[C@H](C)CN(C(C)=O)[C@@H](C)CO2	.	1.9	.	.	.	.
CO[C@@H]1CN(C)C(=O)c2ccc(NC(=O)c3nc4ccccc4s3)cc2OC[C@@H](C)N(Cc2cccnc2)C[C@H]1C	.	45.9*	.	.	.	.
CCC(=O)N(C)C[C@@H]1Oc2cc(C#CC(C)C)ccc2S(=O)(=O)N([C@@H](C)CO)C[C@@H]1C	.	3.1	.	.	.	.
Nc1nc(-c2ccc(-c3ccccc3)cc2)cs1	16.9	59.4*	27.8	16.5	63.9	2.9
CNC(=O)C[C@@H]1CC[C@H]2[C@H](COc3ccc(NC(=O)Nc4cccc(C)c4)cc3C(=O)N2C)O1	.	0.4	.	.	.	.
COc1ccccc1-c1coc2cc(OC(=O)N3CCOCC3)ccc2c1=O	8.8	31.9	24.1	16.1	.	1.5
O=C(CCC1CCCCC1=O)c1ccccc1 (stereo not given)	5.2	16.6	1.9	.	32.2	-0.2
Cc1ccc(/C=C/c2nc3ccccc3s2)s1	-74.7*	-59.8	-76.2	.	-40.4	4.0
NC(=O)c1cc2ccc(O)cc2oc1=Nc1ccccc1	14.4	30.8	40.1	15.5	45.3	7.9*

Screens: PubChem BioAssay, several laboratories
